A selection: hits, their analogues and other compounds. The true share with any hit is near 12%.
HCV inh = qHTS Assay for Inhibitors of Hepatitis C Virus (HCV); Huh7.5.1 HCVcc-Cre infection, luciferase reporter, 44 h; Potency, µM (top dose mostly 41.8 µM), most hits filed as inhibitors; actives 3.4% (n = 340,000)
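Cells seeded at 1,000/well and cultured 4 h, then compounds added followed by HCVcc-Cre virus (~0.5 moi). After 44 h further culture, luciferase substrate was added, plates held 15 min at room temperature, and luminescence read for 15 sec.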
NS1 inh = qHTS Assay for Inhibitors of Influenza NS1 Protein Function; actives 0.4% (n = 270,000); Potency, µM (top dose mostly 46.1 µM); calls by dose curve; note: actives are rising curves; nearly all actives have a fitted effect of over 50% in size
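A cell-based growth assay was used: compounds that relieve NS1-induced slow growth of budding yeast raise OD600. Assay medium was yeast nitrogen base with ammonium sulphate and -URA supplement, pH 6.0, with 2% galactose.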
Pf growth 48h = Primary qHTS for delayed death inhibitors of the malarial parasite plastid, 48 hour incubation; P. falciparum luciferase growth in erythrocytes, 48 h; actives 5.9% (n = 310,000); Potency, µM (series often up to 28.7 µM), hits mostly inhibitors; AID 504832, 2011
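Compounds are pin-transferred into medium, infected erythrocytes (2% hematocrit, 0.1% parasitemia final) are added, and plates sit one parasite generation at 37 C in 5% CO2. Detection reagent is then added and luminescence measured.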
SARS PLpro yeast = qHTS of Yeast-based Assay for SARS-CoV PLP | AID 485353, 2010 | actives 0.19% (n = 330,000) | Potency, µM (highest dose often 32.9 µM), hits mostly activators | S. cerevisiae expressing SARS-CoV PLpro, growth rescue; calls by dose curve; note: nearly all actives have a fitted effect of over 55% in size
AMA1 RON2 block = qHTS for Inhibitors of AMA1-RON; Towards Development of Antimalarial Drug Lead: Primary Screen; AlphaScreen AMA1-biotinylated RON2 peptide binding; Potency, µM (doses to about 58.2 µM), actives largely listed as inhibitors; actives 0.2% (n = 360,000); note: nearly all actives have a fitted effect of over 45% in size
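AMA1 (3D7) with his tag at 25 nM final met compounds first, then biotinylated RON2 peptide at 25 nM; detection used donor plus acceptor beads, 10 µg/mL apiece, read by AlphaScreen after 30 min at room temperature.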
Pf growth 96h = Primary qHTS for delayed death inhibitors of the malarial parasite plastid, 96 hour incubation; P. falciparum luciferase reporter growth, 96 h; AID 504834, 2011; Potency, µM (top dose mostly 28.7 µM), usual class: inhibitors; actives 6.9% (n = 320,000)
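96 h incubation, 37 C, 5% CO2, of luciferase-reporter P. falciparum-infected RBCs (2% hematocrit, 0.05% parasitemia final) with test compounds; endpoint luminescence.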
Each line names hits and unclear results; the compound was inactive in the other large screens. Unless noted, calls come from the whole dose curve; as a rule, active = well fitted curve in the direction sought with a large enough effect; inconclusive = small, poorly fitted or top-dose-only effect, or another doubt; inactive = no such curve, though single readings can be large; an effect the other way counts as inactive or inconclusive.

CC1CC(C)CN(CC(=O)N2CCOCC2)C1 (configuration not stated)	none
Cc1ccc(N(CC(=O)NCCSc2ccccn2)S(=O)(=O)c2ccc(F)cc2)cc1	Pf growth 48h inconclusive, Pf growth 96h inconclusive
O=C(NC1CCCCC1)C(CCc1ccccc1)N1CCc2ccccc2C1 (configuration not stated)	none (no result: HCV inh, NS1 inh, Pf growth 48h, SARS PLpro yeast, Pf growth 96h)
CCCC[C@@H](C)C[C@@H](C)C(=O)N(C)[C@@H](CC(C)C)C(=O)N[C@H](C(=O)N(C)[C@H](C(=O)N1C[C@@H](O)C[C@H]1C(=O)N1C(=O)C=C[C@@H]1C)C(C)C)C(C)OC(C)=O (some centres not stated)	HCV inh 3.98µM (no result: NS1 inh, Pf growth 48h, Pf growth 96h)
NS(=O)(=O)c1ccc(NC(=S)Nc2ccn(Cc3cccc4ccccc34)n2)cc1	HCV inh 10µM, Pf growth 48h inconclusive (no result: NS1 inh)
CCc1ccc(NC(=S)NC(=O)c2c(-c3ccccc3Cl)noc2C)cc1	Pf growth 48h 12µM, Pf growth 96h 7.4µM
C=CCOc1ccc(C2=NO[C@@H]3[C@@H]4C[C@@H]([C@H]5C(=O)N(C)C(=O)[C@@H]45)[C@H]23)cc1	HCV inh inconclusive
CCC(C)(O)c1[nH]c2ccc(C(=O)OC)cc2c1C (configuration not stated)	none
N#Cc1cc(NC(=O)c2ccc(F)cc2)c(=O)n2c1[nH]c1ccccc12	Pf growth 96h inconclusive (no result: HCV inh, AMA1 RON2 block)
CC(NC(=O)c1ccco1)c1nc(-c2ccc(C(C)(C)C)cc2)no1 (configuration not stated)	HCV inh 15.8µM, Pf growth 96h inconclusive
CS(=O)(=O)N(CC(=O)N1CCCCCC1)c1cccc(Br)c1	Pf growth 96h 12µM
BrC(=C\c1ccccc1)/C=N/n1cnnc1	HCV inh 10µM, Pf growth 48h 10µM
CCOC(=O)Nc1ccc(C(=O)/C=C/c2ccccc2)cc1	Pf growth 96h inconclusive
CN(C(=O)N1CCN(S(=O)(=O)c2ccccc2)CC1)c1ccccc1	none
Cc1ccc(C(Sc2ccccc2)C(Cn2cncn2)C(=O)c2ccccc2)cc1 (configuration not stated)	HCV inh inconclusive, Pf growth 96h 9.28µM (no result: Pf growth 48h)
CCCn1c(=O)c2sccc2n2c(CCCC(=O)NC3CCN(Cc4ccccc4)CC3)nnc12	Pf growth 96h inconclusive
COc1ccc2c(c1)[C@@H]1[C@H](CO2)[C@H](c2ccccc2)[C@]2(C)C(=O)Nc3ccc(C)cc3C(=O)N12	Pf growth 48h 13µM, Pf growth 96h inconclusive (no result: NS1 inh)
CC(=O)Nc1ccccc1OCC(=O)N(Cc1ccccc1)C(C)C	HCV inh 15.8µM, Pf growth 96h inconclusive
CCC(CC)C(=O)Oc1c(Sc2ccccc2[N+](=O)[O-])c(C)nn1C(C)(C)C	Pf growth 48h 9.28µM, Pf growth 96h inconclusive
c1ccc(OCc2nc3c4c(ncn3n2)-c2ccccc2CC42CCCC2)cc1	HCV inh inconclusive, Pf growth 48h 13µM
CCCCc1ccc(/C=C2/C(=O)ON=C2c2ccccc2)s1	Pf growth 96h 10µM
Cc1ccccc1Nc1n[nH]c(C)c1[N+](=O)[O-]	Pf growth 96h 3.7µM
Cc1ccccc1C(=O)Nn1cnnc1	none
FC(F)Sc1ccc(-n2c(-c3ccc(Cl)cc3)c[n+]3c2CCC3)cc1	Pf growth 48h inconclusive, Pf growth 96h inconclusive (no result: NS1 inh)
O=C(CCN1C(=O)COc2ccccc21)NCCCN1CCN(c2ccccc2F)CC1	Pf growth 96h 2.62µM
CCCCNc1c(CN)cnc2cc(Cl)ccc12	none (no result: HCV inh, Pf growth 48h, SARS PLpro yeast, AMA1 RON2 block, Pf growth 96h)
COC(=O)Cn1c(=NC(=O)c2ccc([N+](=O)[O-])s2)sc2cc(Br)ccc21	HCV inh inconclusive, Pf growth 48h inconclusive, Pf growth 96h 0.83µM (no result: AMA1 RON2 block)
COc1ccc(CNC(=O)CN(C(=O)c2snc(C(N)=O)c2N)c2ccc(F)cc2)cc1	HCV inh inconclusive
COCCN(C(=O)COC(=O)CCS(=O)(=O)c1ccccc1)c1c(N)n(Cc2ccccc2)c(=O)[nH]c1=O	Pf growth 48h inconclusive (no result: NS1 inh)
COC(=O)CC(NS(=O)(=O)c1cccs1)c1ccccc1Cl (configuration not stated)	none
CSCC[C@H](NC(=O)c1ccc(Cl)c(S(=O)(=O)N2CCCC2)c1)c1nc2ccccc2[nH]1	NS1 inh inconclusive, Pf growth 48h 11.7µM, Pf growth 96h 10.4µM
CCOC(=O)CCCNC(=O)CSc1nnc(-c2ccccc2)c(-c2ccccc2)n1	Pf growth 96h inconclusive
COc1ccc2c(c1)[C@H]1[C@H](CO2)[C@H](c2ccccc2)[C@]2(C)C(=O)Nc3ccc(C)cc3C(=O)N12	HCV inh 11µM (no result: NS1 inh, Pf growth 48h, Pf growth 96h)
CCOc1ccccc1NS(=O)(=O)c1cn(C)c(=O)n(C)c1=O	none
CCN(CC)S(=O)(=O)c1ccc2[nH]cc(C(=O)NCCC3=CCCCC3)c(=O)c2c1	HCV inh 11µM, Pf growth 48h 8.3µM
Cc1ccc(C)n1NC(=O)c1ccccc1O	NS1 inh inconclusive, Pf growth 48h inconclusive, Pf growth 96h 9.3µM
Cc1ccc(NC(=O)C2CCCCC2C(=O)O)cc1C (configuration not stated)	none
Cc1ccc(-c2nc3ncccc3o2)cc1NC(=O)c1ccc2c(c1)OCO2	none (no result: NS1 inh, Pf growth 48h, SARS PLpro yeast, Pf growth 96h)
CCC(=O)c1ccc(SC(=O)N(C)C)cc1O	none
Cc1ccc(N(CC(=O)N2CCOCC2)S(C)(=O)=O)cc1Cl	Pf growth 96h inconclusive
O=C(NC1CCCCC1)N1CCCCCC1	none
Cc1cccc(NC(=O)CCC2CCN(Cc3nccs3)CC2)c1	Pf growth 96h 9.3µM
Cc1cc(Nc2nnnn2-c2ccccc2)n(-c2ccccc2)n1	Pf growth 96h 9.28µM
Cn1c(CSCc2ccccc2Cl)nnc1SCC(=O)Nc1nccs1	Pf growth 48h inconclusive, Pf growth 96h 12µM
Cc1cc(C2=NNC(=NC3CC3)SC2)c(C)n1-c1ccccc1F	HCV inh 11.2µM, NS1 inh inconclusive, Pf growth 48h inconclusive, Pf growth 96h inconclusive
Cc1ccn(C(=O)c2cc3c(C)nn(-c4ccccc4)c3s2)n1	Pf growth 96h inconclusive
COCC1CCN(C(=O)c2cc(COc3ccccc3SC)on2)C1 (configuration not stated)	Pf growth 96h inconclusive
CSc1ccccc1OCc1cc(C(=O)NC(C)Cc2cccc(C)n2)no1 (configuration not stated)	HCV inh inconclusive, Pf growth 48h 10µM, Pf growth 96h inconclusive

Screens as filed in PubChem BioAssay.
